From PubChem
MITF TRPM1 HTS = activators of MITF-driven TRPM1 promoter activity in SK-MEL-5 cells; SK-MEL-5 TRPM1-promoter luciferase, 24 h; % of positive control, neutral wells = 0; AID 588334; activation, % at 12.5 µM; 0.75% of 300,000 active;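 active means mean activation of at least 80% with every replicate also reaching 80%; inconclusive means mean reaches 80% but some replicate falls short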;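 further: 0% = neutral control wells and 100% = parthenolide positive control wells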
Wnt act = activates Wnt/beta-catenin signaling in a reporter cell assay. activator, plate reader. activation, % at 9.35 µM. 1.2% of 300,000 active; in the data active means activation above about 30%, passing the limit was not always enough; inconclusive means no clear call, values can overlap the other calls;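 further: 0% = neutral control wells and 100% = positive control wells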
Statin myotox sup = suppressors of simvastatin-induced myotoxicity in C2C12 myotubes; ATP luminescence, 48 h; scaled: DMSO 0, geranylgeraniol control 100; rescue of ATP level, % at 7.49 µM; 0.78% of 330,000 active; AID 602340;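 active means mean ATP rescue above about 67%, or every replicate alone reaching that limit, limit read from the data, passing the limit was not always enough; inconclusive means no clear call, values can overlap the other calls; inactive means mean under the limit and some replicate under it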;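 further: myotubes were challenged with 10 µM simvastatin during compound exposure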
esBAF inh = blocks esBAF chromatin remodeling in mouse ES cells; reporter increase, % at 12.5 µM; 2% of 350,000 active; Bmi1-luciferase knock-in reporter, 24 h; 100% = twice the neutral-well signal; in the data active means activation above about 40%; inconclusive means no clear call, values can overlap the other calls;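 further: 0% = median of the plate's neutral control wells and 100% = double that signal; a rise in the Bmi1 reporter signal indicates esBAF inhibition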
TRPM1 prom inh = reduces MITF-dependent TRPM1 promoter luciferase signal | SK-MEL-5 TRPM1 promoter luciferase, 24 h | inhibition, % at 12.5 µM | 0.83% of 330,000 active | AID 488899;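 active means mean inhibition across replicates of 60% or more, whatever share of single replicates reaches that level; inconclusive means some that reach 60%, reason not given; inactive means mean inhibition across replicates below 60%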
LMP1 NFkB inh = Epstein-Barr LMP1 NF-kappaB reporter inhibition; LMP1-induced NF-kappaB luciferase reporter cells, luminescence; inhibition, % at 12.5 µM; 0.69% of 350,000 active; AID 504558; in the data active means inhibition above about 41%; inconclusive means no clear call, values can overlap the other calls;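 further: 0% = neutral control wells and 100% = reference inhibitor control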
Numbers without * were called inactive; ? = inconclusive; nt = no result given. Compounds with a hit are over-represented: about 4% of the library has one in this group of screens.

SMILES	MITF TRPM1 HTS	Wnt act	Statin myotox sup	esBAF inh	TRPM1 prom inh	LMP1 NFkB inh
Nc1ccc(C(CC(=O)O)n2cccc2)cc1 (configuration not stated)	-0.4	1.3	8.8	-0.3	2.2	-2.0
CCCOC(=O)c1ccc(NC(=O)c2ccoc2C)cc1	78.1	nt	nt	nt	-84.6	2.7
O=C(NCCCN1CCCCC1)c1ccc2c(c1)NC(=O)c1ccccc1S2	0.0	-0.5	4.6	0.5	-14.3	57.2*
COc1ccc(OCC(O)Cn2c(=N)n(Cc3ccccc3)c3ccccc32)cc1 (configuration not stated)	nt	nt	-33.2	-27.2	30.0	-1.9
O=C1c2ccccc2S(=O)(=O)N1CC1CC(c2ccccc2Cl)=NO1 (configuration not stated)	94.2*	93.4*	-4.7	14.0	-100.8	-32.5
O=c1oc2ccccc2nc1/C=C(O)/C=C\c1ccccc1	13.0	nt	nt	nt	-12.2	-14.2
Cn1c(/C=N/Nc2nc3ccccc3[nH]2)nc2ccccc21	30.4	?	nt	nt	-26.5	-15.6
COc1ccc(C)cc1NS(=O)(=O)c1ccc(-c2cnc(C3CC3)o2)cc1	-68.0	-12.6	-53.0	-29.2	68.4*	14.9
CCC1Oc2ccccc2N(CC(=O)N2CCCC2)C1=O (configuration not stated)	nt	-0.1	1.2	4.8	nt	6.1
CCOC(=O)c1sc(NC(=O)C(C)(C)C)cc1C	nt	26.8	-2.6	57.3*	nt	-20.9
O=C1CC(c2cccs2)c2cc3c(cc2N1)OCO3 (configuration not stated)	-18.1	-6.8	116.1*	0.0	17.6	-15.3
CCN(CC)Cc1cc(C(C)(C)C)cc(N2CCOCC2)c1O	1.0	0.1	-3.2	5.8	2.3	4.0
O=C(Nc1nccs1)OCc1ccccc1	nt	34.3*	nt	nt	nt	nt
COc1ccc(C(=O)c2c3ccccc3[n+]([O-])n2CCCN)cc1	2.5	-3.1	-0.1	29.0	2.8	0.8
CC[n+]1c(/C=C2\Sc3ccccc3N2C)ccc2cccc(C)c21	-103.4	-2.2	nt	nt	104.0*	-13.7
O=C(Oc1c(CN2CCOCC2)cc(Cl)c2cccnc12)c1cccs1	-70.6	47.1*	-29.2	-10.3	69.2*	3.9
CC1(C)CC1C(=O)Nc1ccc([N+](=O)[O-])cc1Br (configuration not stated)	22.9	nt	3.9	4.9	-19.5	-3.7
Cc1ccc(O)c(-c2cc(-c3ccc(F)cc3)no2)c1	25.2	43.7*	-0.7	2.4	-29.9	-38.1
Cc1ccc(C(=O)COC(=O)c2ccc(Cl)c(N)c2)s1	37.5	30.0	-0.7	92.1*	-37.0	-6.7
S=C(NN=C(c1ccccc1)c1ccccn1)N(Cc1ccccn1)Cc1ccccn1	-80.8	-23.8	nt	nt	82.8*	63.4*
COc1cc2c(cc1OC)CN(CC(=O)Nc1ccccc1C(=O)NCc1ccccc1)CC2	-1.1	-1.4	-38.9	5.2	4.3	6.7
COc1ccc(CNC(=O)CCCn2nc(C)c([N+](=O)[O-])c2C)cc1OC	-2.2	38.0*	nt	nt	3.5	4.3
c1coc(CN2CN=C(Nc3nc4ccccc4s3)NC2)c1	38.7	18.3	3.8	50.6*	-33.4	-6.8
CO[C@H]1CN(C)C(=O)c2cc(NC(=O)C3CC3)ccc2OC[C@@H](C)N(C)C[C@@H]1C	nt	nt	12.7	3.4	nt	nt
O=C1N(Cc2cccc(Cl)c2)C[C@@H]2C[C@@H](c3ccco3)N3CCC[C@@]123	-7.1	-1.8	-1.0	-0.9	7.8	2.9
SMILES	MITF TRPM1 HTS	Wnt act	Statin myotox sup	esBAF inh	TRPM1 prom inh	LMP1 NFkB inh
CCCCOc1ccc(C(=O)Oc2cccnc2)cc1	11.7	3.0	nt	nt	-9.7	0.2
COCCn1c(C)cc(C(=O)CSc2nc3ccccc3s2)c1C	-7.5	-2.5	-34.0	-52.5	8.6	9.7
Cc1nn(CC(=O)NCc2ccccc2)c(C)c1[N+](=O)[O-]	-3.6	nt	84.1*	3.9	10.1	4.4
CCOC(=O)CN(C(=O)CNC(=O)c1ccco1)C(C(=O)NC1CCCCC1)c1cccs1 (configuration not stated)	-4.0	nt	124.1*	0.5	7.4	-5.2
Cc1nnc(NCc2ccco2)s1	4.8	-3.1	-1.4	7.0	-2.4	4.3
COc1ccc2oc(=O)c(C(=O)N3CCN(c4ccccc4C)CC3)cc2c1	105.5*	49.5*	-18.1	75.7*	-109.6	-26.8
CC(=O)n1cc(N(C(=O)CCl)c2ccc([N+](=O)[O-])cc2)c2ccccc21	nt	2.9	nt	nt	69.2*	-2.7
Cc1cccc(NC(=O)/C=C/c2ccc(Cl)cc2)n1	90.1*	nt	nt	nt	-84.6	-7.2
Cc1ccc(/C=C/C(=O)c2ccccc2O)cc1	36.8	26.0	nt	nt	-36.6	2.7
Nc1[nH][nH]c(=O)c1N=Nc1ccccc1	7.6	11.2	-6.1	13.8	-3.3	6.9
C[C@@H]1CN([C@H](C)CO)C(=O)c2cc(-c3cccc(C#N)c3)cnc2O[C@H]1CN(C)C	nt	nt	nt	-3.8	nt	nt
COc1ccc(CNC(=O)Nc2cc(C)cc(C)c2)cc1	33.1	26.6	21.9	12.1	-36.3	-7.8
COc1cccc(/C(O)=C2/C(=O)C(=O)N(Cc3cccnc3)C2c2ccco2)c1 (configuration not stated)	-13.4	0.3	1.8	12.3	13.3	-3.6
O=c1oc2cc(O)ccc2cc1S(=O)(=O)c1ccccc1	7.4	-0.9	1.1	-2.2	-3.0	5.2
COc1cccc(C(NC(C)=O)c2nc(-c3ccc(N(C)C)cc3)cs2)c1 (configuration not stated)	nt	-1.3	3.2	-2.4	nt	nt
CCOC(=O)c1c(NC(=O)c2ccoc2C)sc(C(=O)N(C)C)c1C	-4.7	nt	nt	nt	6.8	-1.4
O=C(N/N=C/c1ccc(OCc2ccccc2)cc1)c1ccncc1	39.0	10.8	-7.2	27.6	-30.3	7.3
COc1cc(C(=O)N(CCc2ccccc2)C2=CC3CCC(C2)N3C)cc(OC)c1OC (configuration not stated)	-2.4	nt	91.2*	0.1	2.5	-0.2
CC1(C)CC(=O)C2=C(C1)OC1=C(C(=O)CC(C)(C)C1)C2c1ccc(O)cc1O	-100.8	nt	nt	nt	101.5*	1.4
CN(C)c1cccc(NC(=O)c2cccc3c(-c4ccc(F)c(F)c4)coc23)c1	nt	1.9	-6.3	41.4*	nt	nt
COc1ccc(/C=C2\SC(=O)N(CCCC(=O)Nc3cc(Cl)ccc3C(=O)O)C2=O)cc1	-88.2	-20.7	nt	nt	89.2*	74.1*
COc1cc(C2=NOC(C(=O)NCc3ccco3)C2)cc(OC)c1OC (configuration not stated)	11.4	nt	nt	nt	-3.8	-22.8
CC(C)N=Cc1c(O)[nH]c2ccccc12	1.1	-0.2	82.9*	0.8	-0.9	3.4
COc1ccccc1C1=NOC(COC(=O)c2ccc([N+](=O)[O-])cc2)C1 (configuration not stated)	nt	41.0*	nt	nt	nt	nt
Cc1ccc(-n2ncc3c(=O)[nH]c(SCC(=O)N4CCOCC4)nc32)cc1	2.1	0.4	128.8*	-10.3	4.9	-6.5
Cn1c(/C=C/c2ccc([N+](=O)[O-])o2)nc2ccccc2c1=O	-84.2	nt	24.5	-80.3	84.5*	87.7*
CCNC(=O)CSc1nnc(CN2CCCCCC2=O)n1-c1ccccn1	14.6	-0.8	nt	nt	-17.9	-1.8
